Assay outcomes (PubChem BioAssay)
Shown is part of a subset that was picked to be rich in hits.
Dicer processing: human Dicer pre-microRNA cleavage inhibition; 47,000 compounds, 6% hits; AID 1347074; Q9UPY3; z-score at 25 µM; cat-ELCCA pre-miR-21 Dicer processing, chemiluminescence; hits give high values; in the data active = z-score above about 3, passing the limit was not always enough;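 also: plate controls were vehicle for no effect and no enzyme for full effect; higher signal means more uncleaved substrate so more Dicer inhibition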
Starred values were filed as active, the others as inactive.

SMILES	Dicer processing
Cc1nc2ccccn2c1-c1csc(Nc2ccccn2)n1	9.1
COc1cccc(OC)c1CN(C)C(=O)c1cnc(OCc2ccccc2)cc1C(F)(F)F	-1.3
CCOC(=O)c1ccc2c(c1)[C@@H]1C=CC[C@@H]1[C@H](c1cccc(OC)c1OC)N2	0.9
CNS(=O)(=O)c1cc(C(F)(F)F)ccc1Cl	-1.6
CN(C)CCCNc1nc(-c2cccnc2)nc2ccccc12	-2.4
Cc1ccc2ccc(C(Nc3ccccn3)c3cccc(Cl)c3)c(O)c2n1 (centres undefined)	16*
CC1=C(C(=O)Nc2ccc(Br)cn2)C(c2ccc(C)cc2)C2=C(CC(C)(C)CC2=O)N1 (centres undefined)	-0.43
OCCCNC(=S)Nc1cc(Cl)ccc1Cl	1.2
COc1ccc(/C=C/c2nc(-c3ccccc3O)n[nH]2)cc1	26*
Cc1ccc(NC(=S)NC(C)(C)C)cc1F	3*
C=CCOC(=O)Oc1ccc2c(=O)c(Oc3ccc(CC)cc3)coc2c1	1.3
CC1=CC(C)(C)Nc2ccc(OC(=O)c3ccc(Cl)cc3)cc21	4.6
CCOC(=O)c1sc(SC(C)CC)c(C#N)c1-c1ccc(Cl)cc1 (centres undefined)	0.13
Cc1c(/C=N/Nc2c(Cl)cc(Cl)cc2Cl)sc2ccccc12	0.01
COC(=O)c1ccccc1Sc1nc2ccc(Cl)cc2s1	0.17
CN(C)C(=O)N1CCN(C(=O)c2ccco2)CC1	3.1*
CCOC(=O)Cn1c(C)nc2ccccc21	4.7*
CSc1nnc(SCC(=O)c2ccc3c(c2)OCCO3)s1	1.9
CCOC(=O)c1c(C)csc1NC(=O)CSc1ccc(Cl)cc1	0.16
COC(=O)Cn1cnc(=O)c(C#N)c1C	3.4*
O=C(Nc1ccccc1Sc1nccc(C(F)(F)F)n1)c1ccc(Cl)cc1	-2
Cc1ccc(CC2CC(=O)N(c3ccccn3)C2=O)cc1 (centres undefined)	-0.76
CCOC(=O)c1c(NC(=O)Nc2cc(OC)ccc2Cl)sc2c1CCN(C)C2	3.4*
N/C(=N\NS(=O)(=O)c1ccccc1C(F)(F)F)c1ccccn1	0.57
CCOC(=O)Cn1cc(C#N)c(=O)[nH]c1=O	-0.59
SMILES	Dicer processing
CCOc1ccc(C2c3c(oc4ccccc4c3=O)C(=O)N2c2ccc(C)cn2)cc1OCC (centres undefined)	-1.4
O=C(/C=C/c1ccccc1)NC(=S)Nc1cc(C(F)(F)F)cc(C(F)(F)F)c1	-0.04
NS(=O)(=O)c1cc(Cl)c(Oc2ccc([N+](=O)[O-])cc2Cl)c(Cl)c1	-0.41
COc1cc(C2CC(=O)Nc3nc(N)[nH]c(=O)c32)ccc1OCc1ccc(F)cc1 (centres undefined)	-1.1
COC(=O)c1ccc(C2c3c(oc4ccccc4c3=O)C(=O)N2c2nc(C)c(C)s2)cc1 (centres undefined)	0.42
CCOC(=O)NS(=O)(=O)c1ccc(-c2cc(C(F)(F)F)n(C)n2)s1	-0.18
COCCN1C(=O)c2oc3cc(C)c(C)cc3c(=O)c2C1c1ccc(SC)cc1 (centres undefined)	-0.06
CS(=O)(=O)/C(C#N)=C/c1c(-c2ccccc2)nc2n1CCS2	1.5
CCN(CC)c1ccc(NC(=O)c2cnn3c(C(F)F)cc(C)nc23)cc1	0.47
CCn1c(=S)ccc2cc(OC)ccc21	2
Cn1c2c(c(=O)n(C)c1=O)CN(C1CC1)CN2	-1.8
O=C(Nc1sc2c(c1C(=O)O)CCCC2)c1ccco1	0.04
CCc1cccc(CC)c1NC(=O)C(Cl)Cl	-0.22
C/C(=C/c1cccc2ccccc12)[N+](=O)[O-]	1.3
O=C(CSc1nc2ccccc2c(=O)n1Cc1ccco1)c1ccccc1	-1.3
Cc1cc(C)c(NC(=S)NN)c(C)c1	1.8
Cc1ccc(Cl)c2c1NC(=O)C2(O)CC(=O)c1ccc(C(C)C)cc1 (centres undefined)	-0.7
COC(=O)C(Cc1c[nH]c2ccccc12)NC(=O)OC(C)(C)C (centres undefined)	-0.07
COC(=O)CCc1nc2ccccc2nc1OC	3.5*
Cn1cc(/C=C/c2nc3ccccc3c(=O)n2Cc2ccccc2)c2ccccc21	2.9
CCCCN1C(=O)C2(/C(=C(/O)c3ccc(C)cc3)C(=O)C(=O)N2CCCOC)c2ccccc21 (centres undefined)	5.1*
C/C(=N\N=C(/C)c1ccccc1)c1ccccc1	0.22
Clc1ccc(-c2nc(N3CCOCC3)c3ccccc3n2)cc1	0.34
COCCNc1cc(C)nc2ccccc12	5.5
c1cn(CCCNc2ncnc3ccsc23)cn1	-1.4
SMILES	Dicer processing
C=CCOc1ccc(/C(O)=C2/C(=O)C(=O)N(CC3CCCO3)C23C(=O)N(CC)c2ccccc23)cc1 (centres undefined)	-0.3
Cn1c(N)c(C#N)c2ccc([N+](=O)[O-])cc2c1=O	0.06
Cn1ccnc1C(O)c1ccccc1 (centres undefined)	1.3
CC1(C)CC(=O)C2=C(C1)N1C(=C(C#N)C2c2ccccc2F)N=C(N)c2ccccc21 (centres undefined)	3.2*
CCS(=O)(=O)c1c(S(=O)(=O)CC)c2cc(C(C)(C)C)ccn2c1C(=O)c1ccc(OC)cc1	5*
CCOC(=O)C1=NOC2C(=O)N(c3ccc(Cl)cc3)C(=O)C12 (centres undefined)	3.7*
COc1ccc(COC(=O)C2=C(C)NC3=C(C(=O)CC(C)(C)C3)C2c2ccc(OC)cc2)cc1 (centres undefined)	3.5*
O=C1SCCC1NS(=O)(=O)c1ccccc1 (centres undefined)	0.5
OCc1ccccc1-c1ccccc1CO	0.04
Cc1ccc(-c2cnc3c(-c4ccc(Cl)cc4)cnn3c2N)cc1	2.3
O=C(NC(=O)c1c(Cl)cccc1Cl)Oc1ccc(F)cc1F	-0.01
O=S(=O)(NCCN1CCCC1)c1cccc2nsnc12	-0.73
O=S(=O)(c1ccc2c(c1)Cc1cc(S(=O)(=O)N3CCCCC3)ccc1-2)N1CCCCC1	-0.07
CCCSc1nc(N2CCCC2)c2c(c1C#N)CC(C)(C)OC2	3.6*
CC(=O)c1cc([N+](=O)[O-])c(Nc2ccccc2)s1	0.9
CC(C)(C)c1ccc(-c2[nH]nc(NS(=O)(=O)c3ccccc3)c2Br)cc1	-4.6
CC1(C)OC(=O)C(C2C3CC4CC(C3)CC2C4)C(=O)O1 (centres undefined)	0.81
COC(=O)c1cc(C#N)c(SCC(=O)c2ccc(Cl)cc2)nc1C(OC)OC	-0.64
CC(=O)Nc1cc(C)c(NS(=O)(=O)c2ccc(C)cc2)c(C)c1	-1.1
CC(C)(C)c1ccc(-c2nc(-c3ccccc3)no2)cc1	-0.66
Cc1nc(C(F)(F)F)ccc1-c1nnc(SCc2c(F)cccc2Cl)o1	-1.3
C=CCN1C(=O)C(O)(C(C)C(=O)c2ccccc2)c2ccccc21 (centres undefined)	-0.13
O=C(O)CCC(=O)NCc1ccco1	0.43
CCOc1ccc(/C(O)=C2\C(=O)C(=O)N(c3nnc(C)s3)C2c2ccc(OC)c(OC)c2)cc1 (centres undefined)	2.3
O=c1c2ccccc2nc(/C=C/c2ccco2)n1Cc1ccccc1	3*
SMILES	Dicer processing
COc1ccc(/C=N/NC(=S)NN)cc1	-7.3
O=C(O)c1ccc2nc(-c3cccc(-c4nc5ccc(C(=O)O)cc5[nH]4)c3)[nH]c2c1	-0.63
CCCCCCCSc1nnc2[nH]c(=O)cc(N)n12	2.5
COc1ccc(O)c(C2=NN3C(C2)c2ccccc2OC3c2ccccc2)c1 (centres undefined)	8.3*
CCOC(=O)N1CCc2c(sc3c2C(=O)NC(c2cc(Br)ccc2OC)N3)C1 (centres undefined)	0.46
Cc1ccc(-c2cc(C(F)(F)F)n3nc(C)cc3n2)cc1	0.37
Cc1ccc(C)c(S(=O)(=O)N(C(=O)c2ccncc2)c2ccc3oc(=O)sc3c2)c1	-1.7
